Experiment [1] has as its target THRB (gene 7068) (UniProt P10828). The experiment can be described thus: TOX21_TRB_COA_Agonist_Followup_ratio: Tox21 Thyroid Hormone Receptor beta Agonism through Coactivator Recruitment Follow-Up Assay, Ratio (AID 2283963; active = hit-call score of the fitted dose curve at least 0.9, where 1 is the maximum; inactive = score below 0.9). The method in brief:
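First, the GST-fused TRβ ligand-binding domain (5.0 nM) was incubated with test compound in 0.10% BSA. Next, fluorescein-tagged SRC-2 peptide (200 nM) and terbium anti-GST antibody (2 nM) were added. Finally, TR-FRET emission ratios were normalized against DMSO and T3 controls.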

Experiment [2] deals with Retinoic acid receptor RXR-alpha (Homo sapiens) (UniProt P19793). The experiment can be described thus: TOX21_TR_RXR_BLA_Agonist_Followup_ratio: Tox21 Thyroid Hormone Receptor beta Retinoid X Receptor alpha (RXRa) Agonism Beta-lactamase (BLA) Follow-Up Assay, Ratio (AID 2283968). Put shortly:
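This follow-up tests whether responses seen in the TR GH3 luciferase agonist screen are specific, using a GAL4-driven beta-lactamase reporter for RXRa in HEK293T cells. Compound exposure lasts 16 h; signal is the cleaved/uncleaved substrate ratio.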

The nature of experiment [3]: TOX21_TR_RXR_BLA_Agonist_Followup_viability: Viability Assessment in the Tox21 Thyroid Hormone Receptor beta Retinoid X Receptor alpha (RXRa) Agonism Beta-lactamase (BLA) Follow-Up Assay (AID 2283970). Put shortly:
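In qHTS format, RXRa-bla HEK293T cells (2,500/well) received compound for 16h. ATP content was then measured with CellTiter-Glo, and responses were fitted bidirectionally relative to DMSO controls.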

For experiment [4], the target named is Ratio of Nucleoli Translocation and Cytoplasm, AR (gene 367) (UniProt P10275). The experiment can be described thus: UPITT_HCI_U2OS_AR_TIF2_Nucleoli_Cytoplasm_Ratio_Antagonist: University of Pittsburgh U2OS Androgen Receptor-Transcriptional Intermediary Factor 2 (AR-TIF2) Antagonism High Content Imaging Assay for Ratio of Nucleoli Translocation and Cytoplasm (AID 2283999).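 Also: antagonists lower the DHT-driven ratio of nucleolar to cytoplasmic red signal.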 The method in brief:
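High-content imaging quantifies the red nucleolar:cytoplasmic fluorescence ratio in U2OS cells with AR-RFP and TIF2-GFP. Final concentrations are 20 uM (screen) or 0.195–50 uM (dose response), analysed against DHT as baseline.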

For experiment [5] the target is unchanged. The experiment can be described thus: UPITT_HCI_U2OS_AR_TIF2_Nucleoli_Cytoplasm_Ratio_Agonist: University of Pittsburgh U2OS Androgen Receptor-Transcriptional Intermediary Factor 2 (AR-TIF2) Agonism High Content Imaging Assay for Ratio of Nucleoli Translocation and Cytoplasm (AID 2284000).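 Also: hits raise the red nucleolar to cytoplasm ratio above vehicle.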 Put shortly:
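U2OS cells expressing RFP-tagged human AR and GFP-tagged TIF2; high-content imaging ratio of nucleolar to cytoplasmic red fluorescence, fitted as gain of signal vs DMSO. Single point at 20 uM final (0.2% DMSO); concentration-response 0.195-50 uM final (0.5% DMSO).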

For experiment [6], the target named is Nucleoli Translocation, AR (gene 367) (UniProt P10275). The experiment can be described thus: UPITT_HCI_U2OS_AR_TIF2_Nucleoli_Agonist: University of Pittsburgh U2OS Androgen Receptor-Transcriptional Intermediary Factor 2 (AR-TIF2) Agonism High Content Imaging Assay for Nucleoli Translocation (AID 2283998). The method in brief:
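Red-tagged human androgen receptor co-expressed with GFP-tagged TIF2 serves as the binding reporter. Primary testing used 20 uM final (0.2% DMSO); follow-up dose response covered 0.195 to 50 uM final (0.5% DMSO).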

The target in experiment [7] is THRB (gene 7068) (UniProt P10828). The experiment can be described thus: TOX21_TRB_COA_Antagonist_Followup_ratio: Tox21 Thyroid Hormone Receptor beta Antagonism through Coactivator Recruitment Follow-Up Assay, Ratio (AID 2283967). The method in brief: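 Cell-free TR-FRET: GST-TRb LBD (5.0 nM) with fluorescein-SRC-2 peptide (200 nM) and Tb anti-GST antibody (2 nM), 0.10% BSA. 520:495 nm emission ratio normalized to DMSO (0%) and T3 (100%).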
Chain of THRB (gene 7068) (P10828 whole entry, looked up, the tested form may be a part): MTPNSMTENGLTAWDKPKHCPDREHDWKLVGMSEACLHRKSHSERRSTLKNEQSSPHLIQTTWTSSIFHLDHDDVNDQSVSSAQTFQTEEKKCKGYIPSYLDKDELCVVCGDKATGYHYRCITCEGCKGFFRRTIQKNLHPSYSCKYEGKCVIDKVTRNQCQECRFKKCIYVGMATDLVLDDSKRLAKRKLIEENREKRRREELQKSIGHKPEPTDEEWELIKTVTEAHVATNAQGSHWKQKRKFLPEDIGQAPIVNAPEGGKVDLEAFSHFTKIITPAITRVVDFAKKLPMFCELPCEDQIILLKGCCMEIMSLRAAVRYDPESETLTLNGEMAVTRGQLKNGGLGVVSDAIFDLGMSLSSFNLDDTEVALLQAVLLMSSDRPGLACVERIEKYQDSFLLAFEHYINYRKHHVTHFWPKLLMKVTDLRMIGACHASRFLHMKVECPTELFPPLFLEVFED

For experiment [8], the target named is Retinoic acid receptor RXR-alpha (Homo sapiens) (UniProt P19793). The experiment can be described thus: TOX21_TR_RXR_BLA_Antagonist_Followup_ratio: Tox21 Thyroid Hormone Receptor beta Retinoid X Receptor alpha (RXRa) Antagonism Beta-lactamase (BLA) Follow-Up Assay, Ratio (AID 2283972). The method in brief: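 Antagonist mode used GAL4 UAS-driven beta-lactamase in HEK293T cells expressing RXRa, treated for 16 h with compound concentration series. Activity was taken from the blue/green (460:530 nm) ratio of cleaved to uncleaved substrate.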
Chain of Retinoic acid receptor RXR-alpha (Homo sapiens) (P19793 whole entry, looked up, the tested form may be a part): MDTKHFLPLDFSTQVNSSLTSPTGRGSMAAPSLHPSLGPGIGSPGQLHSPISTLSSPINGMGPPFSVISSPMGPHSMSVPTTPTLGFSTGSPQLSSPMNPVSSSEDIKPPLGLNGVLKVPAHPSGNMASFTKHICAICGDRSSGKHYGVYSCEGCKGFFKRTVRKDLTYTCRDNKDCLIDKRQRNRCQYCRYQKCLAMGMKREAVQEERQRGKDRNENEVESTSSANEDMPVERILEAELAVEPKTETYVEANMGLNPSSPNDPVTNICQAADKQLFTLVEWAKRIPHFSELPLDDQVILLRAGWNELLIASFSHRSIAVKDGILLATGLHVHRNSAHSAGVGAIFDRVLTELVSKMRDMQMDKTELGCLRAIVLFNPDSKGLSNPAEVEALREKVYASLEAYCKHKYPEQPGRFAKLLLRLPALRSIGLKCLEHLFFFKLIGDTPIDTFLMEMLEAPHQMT

A short description of experiment [9]: TOX21_TR_RXR_BLA_Antagonist_Followup_viability: Viability Assessment in the Tox21 Thyroid Hormone Receptor beta Retinoid X Receptor alpha (RXRa) Antagonism Beta-lactamase (BLA) Follow-Up Assay (AID 2283979). Put shortly: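 RXRa-bla HEK293T cells (2,500/well, phenol red-free DMEM, 2% charcoal-stripped FBS) were attached 5 h, then exposed to compounds at 11 concentrations in triplicate for 16 h at 37C. Viability measured by CellTiter-Glo ATP luminescence, bidirectional fitting versus DMSO.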

Another experiment concerns DIO1 (gene 1733). The experiment can be described thus: CCTE_GLTED_hDIO1: CCTE's human Deiodinase 1 (DIO1) Inhibition Assay, Great Lakes Toxicology and Ecology Division (GLTED) Lab (AID 2283987).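 Also: isolated human DIO1 enzyme in a cell-free setup rather than cells; enzyme activity read as free iodide liberated from substrate via Sandell-Kolthoff colorimetry.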 The method in brief:
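Cell-free hDIO1 assay, triplicate plates. Absorbance of the Sandell-Kolthoff reaction reports enzyme-liberated iodide; iodinated chemicals or nitrite, iron and thiocyanate may interfere.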

Records with an inconclusive call do not appear. Activity calls are given as the source filed them. The calls were made as follows, unless noted: active = hit-call score of the fitted dose curve at least 0.9, where 1 is the maximum; inconclusive = response in the unintended direction; inactive = score below 0.9.

Chain of Ratio of Nucleoli Translocation and Cytoplasm, AR (gene 367) (P10275 whole entry, looked up): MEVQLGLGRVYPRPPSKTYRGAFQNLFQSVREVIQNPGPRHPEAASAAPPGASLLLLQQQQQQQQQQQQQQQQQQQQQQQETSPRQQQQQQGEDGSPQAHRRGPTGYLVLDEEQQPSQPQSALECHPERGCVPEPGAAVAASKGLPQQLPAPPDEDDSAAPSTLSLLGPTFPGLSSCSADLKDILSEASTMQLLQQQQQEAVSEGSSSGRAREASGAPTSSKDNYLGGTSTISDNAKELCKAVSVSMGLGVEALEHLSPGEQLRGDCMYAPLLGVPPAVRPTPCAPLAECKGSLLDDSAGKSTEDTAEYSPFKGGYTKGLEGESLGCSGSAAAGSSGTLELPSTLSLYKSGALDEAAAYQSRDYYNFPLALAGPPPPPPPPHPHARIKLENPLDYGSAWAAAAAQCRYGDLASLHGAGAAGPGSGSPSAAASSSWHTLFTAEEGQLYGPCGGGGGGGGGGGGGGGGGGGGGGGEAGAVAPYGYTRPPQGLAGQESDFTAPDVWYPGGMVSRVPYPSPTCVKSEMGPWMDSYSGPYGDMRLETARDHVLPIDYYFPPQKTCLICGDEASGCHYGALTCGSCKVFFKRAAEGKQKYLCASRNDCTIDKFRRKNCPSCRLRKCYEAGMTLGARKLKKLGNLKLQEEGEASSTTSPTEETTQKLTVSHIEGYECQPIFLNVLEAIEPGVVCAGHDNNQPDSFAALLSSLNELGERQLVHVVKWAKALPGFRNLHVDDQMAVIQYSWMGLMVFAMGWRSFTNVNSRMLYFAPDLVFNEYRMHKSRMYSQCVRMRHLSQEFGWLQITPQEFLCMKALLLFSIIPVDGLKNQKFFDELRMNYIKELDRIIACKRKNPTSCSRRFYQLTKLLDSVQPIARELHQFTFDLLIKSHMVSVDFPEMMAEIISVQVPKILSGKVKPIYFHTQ
Chain of Nucleoli Translocation, AR (gene 367) (P10275 whole entry, looked up): as above

Consider `C[C@H](CCC(=O)NCC(=O)O)[C@H]1CC[C@H]2[C@@H]3[C@H](O)C[C@@H]4C[C@H](O)CC[C@]4(C)[C@H]3C[C@H](O)[C@]12C`, for which the outcome (with THRB (gene 7068) [1]; in experiment [2]; in [3]) was inactive.
With `CCCCC1CCC(O)CC1` (stereo unspecified), the outcome in [4] and in [5] was inactive.
As for `CC(C=O)Cc1ccc(C(C)(C)C)cc1` (stereo unspecified), the call in [6], in [4] and in [5] was inactive.
In the case of `OCc1cccc(Oc2ccccc2)c1`, the outcome in [4] and in experiment [5] was inactive.
The AC50 is the midpoint of the concentration-response curve, whichever way the signal moves. Regarding `Oc1c(Cl)cc(Cl)c(Cl)c1Cc1c(O)c(Cl)cc(Cl)c1Cl`, the result (with THRB (gene 7068) [7]; in experiment [8]) was inactive. Also, the AC50 in experiment [9] was 33.3 µM (active).
Turning to `CCOc1ccc(N=Nc2ccc(C=Cc3ccc(N=Nc4ccc(OCC)cc4)cc3S(=O)(=O)O)c(S(=O)(=O)O)c2)cc1`, the AC50 in the experiment with DIO1 (gene 1733) was 0.72 µM (active).
As to `CCCCCCCCCCCCCC(=O)OCC(O)CO` (stereo unspecified), the call in experiment [6] and in experiment [5] was inactive.
Consider `CCCCCCCCCCCCCCN(CCO)CCO`, for which the AC50 with DIO1 (gene 1733) is 30.6 µM (active).
As to `CC(C)CCCCCCc1ccc(OCCOCCO)cc1`, in experiment [4], the outcome was inactive.
Turning to `CC(=O)C1(C)CC2=C(CCCC2(C)C)CC1C` (stereo unspecified), the result in experiment [6], in experiment [4] and in [5] was inactive.
For the molecule `BrCc1cccc(Oc2ccccc2)c1`, the molecule was called inactive in experiment [6], in experiment [4] and in experiment [5].
Consider `CC1CCC(C(C)C)C(O)C1` (stereo unspecified), for which, in experiment [4], the outcome was inactive.
Regarding `Cc1ccc(S(=O)(=O)Oc2ccc(N=Nc3ccc(-c4ccc(N=Nc5c(O)ccc6cc(S(=O)(=O)O)cc(S(=O)(=O)O)c56)c(C)c4)cc3C)cc2)cc1`, the call in experiment [6], in [4] and in experiment [5] was inactive.
For `O=Cc1ccccc1S(=O)(=O)O`, the result (in the experiment with THRB (gene 7068) [1]; in experiment [2]; in experiment [3]) was inactive.
With `C[C@H]1O[C@@H](O[C@H]2[C@@H](O)C[C@H](O[C@H]3[C@@H](O)C[C@H](O[C@H]4CC[C@@]5(C)[C@H](CC[C@@H]6[C@@H]5C[C@@H](O)[C@]5(C)[C@@H](C7=CC(=O)OC7)CC[C@]65O)C4)O[C@@H]3C)O[C@@H]2C)C[C@H](O)[C@@H]1O`, the outcome in experiment [4] was inactive.
Take `Oc1ccc2cc(SSc3ccc4cc(O)ccc4c3)ccc2c1`: the AC50 with DIO1 (gene 1733) was 2.62 µM (active).
In the case of `N[C@@H](Cc1cc(I)c(Oc2cc(I)c(O)c(I)c2)c(I)c1)C(=O)O`, the result in [2] and in experiment [3] was inactive.
Regarding `CC(C)CCCCCCCCCCCCCCC(=O)O`, the AC50 in the experiment with DIO1 (gene 1733) is 72.8 µM (active).
For `Cc1cc(C)nc(NS(=O)(=O)c2ccc(N)cc2)n1`, the outcome (with THRB (gene 7068) [1]; in [2]; in [3]) was inactive.
Consider `CCOC(=O)[C@@H](C)Oc1ccc(Oc2nc3ccc(Cl)cc3o2)cc1`, for which the molecule was classed as inactive in experiment [6], in [4] and in [5].
For `CC(=O)Nc1ccc(C(=O)CCl)cc1`, in the experiment with THRB (gene 7068) [1], the result was inactive. Further, the AC50 in experiment [3] was 69.1 µM (active).
Consider `C=C1CC[C@H](O)C/C1=C/C=C1\CCC[C@]2(C)[C@@H]([C@H](C)/C=C/[C@H](C)C(C)C)CC[C@@H]12`, for which, in the experiment with DIO1 (gene 1733), the AC50 is 19.8 µM (active).
Turning to `CCc1cc(Cc2cc(CC)cc(C(C)(C)C)c2O)c(O)c(C(C)(C)C)c1`, the AC50 in experiment [6] was 77.1 µM (active); in experiment [4], 50 µM (active); in experiment [5], 91.2 µM (active).
For `CCCCCCCCSCCO`, the result in experiment [6] and in [5] was inactive.
For `OCCCCC(O)CO` (stereo unspecified), the result (with THRB (gene 7068) [1]; in experiment [2]) was inactive.
Regarding `Nc1ccc(N)c2c1C(=O)c1ccccc1C2=O`, the molecule was called inactive in experiment [6], in experiment [4] and in experiment [5].
`CCCCC(CC)COC(=O)c1ccc(O)cc1` (stereo unspecified): the AC50 in the experiment on DIO1 (gene 1733) was 85.4 µM (active).
Take `CC(=O)O[C@H]1C[C@@H]2CC[C@@]1(C)C2(C)C`: the outcome in [4] was inactive.
As for `CCCCCCCCC=CCCCCCCCC1=NCCN1CCO`, the AC50 with DIO1 (gene 1733) is 36.3 µM (active); in [6], 13.3 µM (active); in [5] it was 13.7 µM (active). In addition, the outcome in [4] was inactive.

The values are drawn from PubChem BioAssay (EPA / NIEHS).
